Measured values from ChEMBL document CHEMBL3988442, “University of Dundee, Small-Polar-MMV Screening Library” (2021).
For part of these data: Measured potencies and affinities stand elsewhere.

Assays:
Parameters in all cases: scale not given: direction of the effect not stated beside the values
[1] = target: Protein translocase subunit SecA (Escherichia coli (strain K12)) (UniProt P10408); assay: Assay to Identify E. coli SecA ATPase Inhibitors; type: functional; conditions: 30 µM
[2] = target: T1, Ubiquitin-activating enzyme e1, putative (Leishmania donovani (strain BPK282A1)) (UniProt E9BSI1); assay: Leishmania donovani Ubiquitin Activating Enzyme (LdE1); type: functional; conditions: 30 µM
T1 sequence (whole entry): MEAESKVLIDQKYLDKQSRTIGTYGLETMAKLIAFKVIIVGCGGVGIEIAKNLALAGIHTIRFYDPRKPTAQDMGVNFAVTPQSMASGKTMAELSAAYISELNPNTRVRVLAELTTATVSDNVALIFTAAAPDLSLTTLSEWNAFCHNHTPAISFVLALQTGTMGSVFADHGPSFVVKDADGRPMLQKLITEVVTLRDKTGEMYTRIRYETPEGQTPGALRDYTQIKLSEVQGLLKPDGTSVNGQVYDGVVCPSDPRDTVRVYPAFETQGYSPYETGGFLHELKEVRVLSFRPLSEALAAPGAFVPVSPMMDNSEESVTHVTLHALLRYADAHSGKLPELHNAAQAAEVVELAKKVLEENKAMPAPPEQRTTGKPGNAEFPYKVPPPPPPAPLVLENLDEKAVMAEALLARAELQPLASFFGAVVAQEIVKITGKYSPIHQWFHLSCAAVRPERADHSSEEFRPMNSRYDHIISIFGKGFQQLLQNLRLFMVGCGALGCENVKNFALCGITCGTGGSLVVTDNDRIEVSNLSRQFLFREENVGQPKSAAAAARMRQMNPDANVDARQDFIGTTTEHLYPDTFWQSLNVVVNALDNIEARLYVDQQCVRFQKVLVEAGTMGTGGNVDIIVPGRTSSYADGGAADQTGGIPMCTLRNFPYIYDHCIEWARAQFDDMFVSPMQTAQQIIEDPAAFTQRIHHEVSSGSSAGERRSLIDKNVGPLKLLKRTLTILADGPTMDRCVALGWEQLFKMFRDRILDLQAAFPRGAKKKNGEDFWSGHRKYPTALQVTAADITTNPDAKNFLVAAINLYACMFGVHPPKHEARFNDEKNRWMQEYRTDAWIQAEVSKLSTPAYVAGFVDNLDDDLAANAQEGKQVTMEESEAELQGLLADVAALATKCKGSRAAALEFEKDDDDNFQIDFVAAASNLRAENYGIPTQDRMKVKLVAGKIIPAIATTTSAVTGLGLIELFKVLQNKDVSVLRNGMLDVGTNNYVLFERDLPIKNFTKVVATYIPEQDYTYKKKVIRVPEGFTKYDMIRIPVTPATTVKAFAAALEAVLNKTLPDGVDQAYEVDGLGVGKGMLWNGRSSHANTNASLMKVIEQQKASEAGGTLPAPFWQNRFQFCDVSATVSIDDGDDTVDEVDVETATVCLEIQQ

[3] = target: T2, Aspartate--tRNA(Asp/Asn) ligase (Mycobacterium tuberculosis (strain ATCC 25618 / H37Rv)) (UniProt P9WFW3); assay: Assay for Asp RNA synthetase-1 from Mycobacterium tuberculosis; type: functional; conditions: 30 µM; further: in the data most compounds retested in dose-response had high values
T2 sequence (whole entry): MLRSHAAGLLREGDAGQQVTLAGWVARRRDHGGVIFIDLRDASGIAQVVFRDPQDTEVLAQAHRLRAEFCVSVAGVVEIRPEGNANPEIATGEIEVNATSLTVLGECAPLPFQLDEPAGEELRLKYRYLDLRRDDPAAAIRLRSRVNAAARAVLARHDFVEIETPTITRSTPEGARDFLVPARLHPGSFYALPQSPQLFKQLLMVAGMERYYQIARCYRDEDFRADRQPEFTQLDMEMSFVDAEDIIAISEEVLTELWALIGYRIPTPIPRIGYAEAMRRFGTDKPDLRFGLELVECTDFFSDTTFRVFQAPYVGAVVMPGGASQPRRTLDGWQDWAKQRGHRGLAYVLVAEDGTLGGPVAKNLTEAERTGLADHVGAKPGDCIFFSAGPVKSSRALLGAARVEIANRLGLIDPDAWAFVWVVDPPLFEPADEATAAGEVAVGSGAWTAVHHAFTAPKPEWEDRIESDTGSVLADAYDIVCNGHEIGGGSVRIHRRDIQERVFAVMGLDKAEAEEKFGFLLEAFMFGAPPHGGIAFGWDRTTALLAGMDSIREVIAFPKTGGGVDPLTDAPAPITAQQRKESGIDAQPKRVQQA

[4] = target: AMP-activated protein kinase, AMPK (Homo sapiens) (UniProt P54646+O43741+P54619+Q9UGJ0+Q9Y478+Q13131+Q9UGI9); assay: AMP-dependent Kinase enzyme assay. An in vitro enzyme assay that detects ADP turnover that is directly proportional to AMPK activity. This uses naive AMPK that is activated during the assay with MK-8722; type: functional; conditions: 30 µM
[5] = target: Sialic acid-binding Ig-like lectin 9 (Homo sapiens) (UniProt Q9Y336); assay: Hs-Siglec9 ALPHAscreen SOP 20170721; conditions: 10 µM
Trypanosoma cruzi = assay: Trypanosoma cruzi phosphomannomutase and mannose-1-phosphate guanylyltransferase assay; type: functional; conditions: 10 µM
[6] = target: T3, Arginase-2, mitochondrial (Homo sapiens) (UniProt P78540); assay: in vitro enzyme assay to detect the production of urea directly proportional to the activity of Arginase II; type: functional; conditions: 33.3 µM; further: in the data most compounds retested in dose-response had high values
T3 sequence (whole entry): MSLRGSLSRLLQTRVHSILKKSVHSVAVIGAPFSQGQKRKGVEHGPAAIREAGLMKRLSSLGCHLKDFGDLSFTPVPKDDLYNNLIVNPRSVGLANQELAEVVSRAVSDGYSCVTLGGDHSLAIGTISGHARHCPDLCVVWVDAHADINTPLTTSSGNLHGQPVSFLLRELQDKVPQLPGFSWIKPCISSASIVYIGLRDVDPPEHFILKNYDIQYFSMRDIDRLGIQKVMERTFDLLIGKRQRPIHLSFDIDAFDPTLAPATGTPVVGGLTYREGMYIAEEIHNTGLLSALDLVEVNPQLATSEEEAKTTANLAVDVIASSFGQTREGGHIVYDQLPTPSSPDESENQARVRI

[7] = target: T4, Proteasome subunit beta (Trypanosoma cruzi) (UniProt O96673); assay: Trypanosoma cruzi proteasome chymotrypsin-like activity (TcProtChymo) assay.; further: in the data most compounds retested in dose-response had high values; type: functional; conditions: 9.37 µM
T4 sequence (whole entry): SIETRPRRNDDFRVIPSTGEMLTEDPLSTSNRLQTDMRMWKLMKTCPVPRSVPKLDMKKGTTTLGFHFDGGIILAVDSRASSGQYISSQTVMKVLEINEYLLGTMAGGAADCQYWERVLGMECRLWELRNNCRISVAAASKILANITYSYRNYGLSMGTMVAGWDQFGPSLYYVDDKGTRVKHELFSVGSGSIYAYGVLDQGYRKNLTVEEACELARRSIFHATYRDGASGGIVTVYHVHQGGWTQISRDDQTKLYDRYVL

Homo sapiens = species on record: Homo sapiens; assay: To identify inhibition of the IFN signalling (Jak-Stat) pathway via expression of an eGFP reporter gene under the control of an IFN-stimulated response element (ISRE) containing MxA promoter.; type: functional; conditions: 30 µM
[8] = target: Shiga toxin 2 (Escherichia coli O157:H7) (UniProt P09385+P09386); assay: E. coli 0.157:H7 Shiga Toxin SOP - stx2 screening assay; type: functional; conditions: 30 µM
[9] = target: T5, Tyrosyl-tRNA synthetase, putative (Trypanosoma cruzi (strain CL Brener)) (UniProt Q4DSP6); assay: Trypanosoma cruzi tyrosyl tRNA synthetase (TcYRS) _High Tyrosine SOP; type: functional; conditions: 30 µM; further: in the data most compounds retested in dose-response had high values
T5 sequence (whole entry): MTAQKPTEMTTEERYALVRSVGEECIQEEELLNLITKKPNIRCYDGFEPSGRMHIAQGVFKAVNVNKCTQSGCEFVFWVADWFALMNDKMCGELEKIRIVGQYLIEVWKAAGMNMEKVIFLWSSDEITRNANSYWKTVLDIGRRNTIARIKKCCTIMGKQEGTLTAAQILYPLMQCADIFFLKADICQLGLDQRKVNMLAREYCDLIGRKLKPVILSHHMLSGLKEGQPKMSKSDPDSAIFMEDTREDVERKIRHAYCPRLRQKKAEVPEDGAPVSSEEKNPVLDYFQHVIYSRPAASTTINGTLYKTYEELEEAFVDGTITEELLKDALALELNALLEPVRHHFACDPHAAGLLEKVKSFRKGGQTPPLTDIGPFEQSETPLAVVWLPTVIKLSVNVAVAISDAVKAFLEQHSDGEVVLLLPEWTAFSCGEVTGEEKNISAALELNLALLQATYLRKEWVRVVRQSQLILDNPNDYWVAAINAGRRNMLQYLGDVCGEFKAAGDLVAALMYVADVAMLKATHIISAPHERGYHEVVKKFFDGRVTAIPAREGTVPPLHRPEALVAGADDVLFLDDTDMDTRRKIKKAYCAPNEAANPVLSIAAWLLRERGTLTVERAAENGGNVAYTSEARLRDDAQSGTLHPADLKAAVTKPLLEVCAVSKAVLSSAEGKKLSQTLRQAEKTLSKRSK

[10] = target: T5, Tyrosyl-tRNA synthetase, putative (Trypanosoma cruzi (strain CL Brener)); assay: Trypanosoma cruzi tyrosyl tRNA synthetase (TcYRS) SOP; type: functional; conditions: 30 µM
[11] = target: Chromo domain-containing protein 1 (Saccharomyces cerevisiae (strain ATCC 204508 / S288c) (Baker's yeast)) (UniProt P32657); assay: ScCHD-1 Enzyme Inhibition Assay; type: functional; conditions: 30 µM; further: in the data most compounds retested in dose-response had high values
Sequence of Chromo domain-containing protein 1 (Saccharomyces cerevisiae (strain ATCC 204508 / S288c) (Baker's yeast)) (P32657 whole entry, the tested form may be a part): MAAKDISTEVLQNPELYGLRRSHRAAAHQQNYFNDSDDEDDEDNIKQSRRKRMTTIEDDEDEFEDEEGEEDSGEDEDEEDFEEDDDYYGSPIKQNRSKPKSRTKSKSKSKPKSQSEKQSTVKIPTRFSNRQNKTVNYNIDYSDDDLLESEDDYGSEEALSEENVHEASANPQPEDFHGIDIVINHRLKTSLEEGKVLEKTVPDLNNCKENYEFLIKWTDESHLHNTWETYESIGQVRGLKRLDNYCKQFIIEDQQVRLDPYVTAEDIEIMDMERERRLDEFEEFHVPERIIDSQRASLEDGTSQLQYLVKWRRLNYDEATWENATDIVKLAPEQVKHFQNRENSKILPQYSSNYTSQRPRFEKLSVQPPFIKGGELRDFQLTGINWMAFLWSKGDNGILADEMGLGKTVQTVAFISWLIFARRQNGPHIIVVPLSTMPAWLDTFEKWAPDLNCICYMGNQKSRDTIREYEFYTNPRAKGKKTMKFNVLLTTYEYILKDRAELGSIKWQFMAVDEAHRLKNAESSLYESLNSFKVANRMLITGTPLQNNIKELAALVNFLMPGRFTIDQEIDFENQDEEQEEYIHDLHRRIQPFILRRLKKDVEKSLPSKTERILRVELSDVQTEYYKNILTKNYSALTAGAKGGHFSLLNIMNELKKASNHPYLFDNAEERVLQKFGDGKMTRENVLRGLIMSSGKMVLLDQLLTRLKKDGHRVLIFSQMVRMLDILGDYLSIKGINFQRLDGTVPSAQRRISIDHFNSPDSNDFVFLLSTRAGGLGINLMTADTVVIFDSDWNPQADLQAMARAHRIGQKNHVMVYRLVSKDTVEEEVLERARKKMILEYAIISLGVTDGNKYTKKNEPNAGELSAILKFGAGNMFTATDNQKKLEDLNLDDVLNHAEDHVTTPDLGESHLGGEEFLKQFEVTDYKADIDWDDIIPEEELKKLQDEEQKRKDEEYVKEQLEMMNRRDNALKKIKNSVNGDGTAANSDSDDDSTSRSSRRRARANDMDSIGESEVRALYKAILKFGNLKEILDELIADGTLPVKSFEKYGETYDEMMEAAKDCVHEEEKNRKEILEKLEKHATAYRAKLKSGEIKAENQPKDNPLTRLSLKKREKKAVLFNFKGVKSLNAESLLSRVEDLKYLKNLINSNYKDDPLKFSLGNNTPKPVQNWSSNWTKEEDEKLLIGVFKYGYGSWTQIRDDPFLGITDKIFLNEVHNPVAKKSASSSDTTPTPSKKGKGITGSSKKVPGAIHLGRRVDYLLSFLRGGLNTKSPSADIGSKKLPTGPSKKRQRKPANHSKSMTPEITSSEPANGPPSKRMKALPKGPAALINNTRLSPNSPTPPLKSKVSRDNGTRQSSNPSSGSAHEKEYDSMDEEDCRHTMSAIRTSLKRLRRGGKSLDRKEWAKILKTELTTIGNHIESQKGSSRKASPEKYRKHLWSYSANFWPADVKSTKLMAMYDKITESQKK

Sequence of Protein translocase subunit SecA (Escherichia coli (strain K12)) (P10408 whole entry): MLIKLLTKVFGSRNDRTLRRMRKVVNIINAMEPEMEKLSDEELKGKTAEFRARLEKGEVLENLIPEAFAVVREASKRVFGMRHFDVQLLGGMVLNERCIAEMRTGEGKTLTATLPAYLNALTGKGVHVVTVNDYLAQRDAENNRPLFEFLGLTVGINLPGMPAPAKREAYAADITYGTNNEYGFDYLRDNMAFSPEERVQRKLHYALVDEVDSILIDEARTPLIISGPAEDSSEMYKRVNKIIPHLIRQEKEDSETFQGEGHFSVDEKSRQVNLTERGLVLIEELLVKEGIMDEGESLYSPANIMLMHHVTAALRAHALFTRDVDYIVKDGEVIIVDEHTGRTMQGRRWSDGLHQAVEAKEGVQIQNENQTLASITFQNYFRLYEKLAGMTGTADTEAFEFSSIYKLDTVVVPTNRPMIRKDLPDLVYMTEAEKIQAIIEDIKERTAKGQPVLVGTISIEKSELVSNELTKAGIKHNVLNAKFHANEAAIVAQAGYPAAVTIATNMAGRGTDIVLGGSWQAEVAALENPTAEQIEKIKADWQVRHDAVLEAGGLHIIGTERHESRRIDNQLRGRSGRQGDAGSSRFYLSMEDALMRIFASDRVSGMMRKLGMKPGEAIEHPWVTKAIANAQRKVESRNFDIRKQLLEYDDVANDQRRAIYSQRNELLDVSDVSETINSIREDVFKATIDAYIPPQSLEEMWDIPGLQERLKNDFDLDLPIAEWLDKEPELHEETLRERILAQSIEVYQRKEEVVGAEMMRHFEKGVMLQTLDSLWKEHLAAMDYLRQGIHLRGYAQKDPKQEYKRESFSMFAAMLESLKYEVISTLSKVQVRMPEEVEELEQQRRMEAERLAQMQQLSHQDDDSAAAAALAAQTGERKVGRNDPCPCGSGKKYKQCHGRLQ
Sequence of Sialic acid-binding Ig-like lectin 9 (Homo sapiens) (Q9Y336 whole entry): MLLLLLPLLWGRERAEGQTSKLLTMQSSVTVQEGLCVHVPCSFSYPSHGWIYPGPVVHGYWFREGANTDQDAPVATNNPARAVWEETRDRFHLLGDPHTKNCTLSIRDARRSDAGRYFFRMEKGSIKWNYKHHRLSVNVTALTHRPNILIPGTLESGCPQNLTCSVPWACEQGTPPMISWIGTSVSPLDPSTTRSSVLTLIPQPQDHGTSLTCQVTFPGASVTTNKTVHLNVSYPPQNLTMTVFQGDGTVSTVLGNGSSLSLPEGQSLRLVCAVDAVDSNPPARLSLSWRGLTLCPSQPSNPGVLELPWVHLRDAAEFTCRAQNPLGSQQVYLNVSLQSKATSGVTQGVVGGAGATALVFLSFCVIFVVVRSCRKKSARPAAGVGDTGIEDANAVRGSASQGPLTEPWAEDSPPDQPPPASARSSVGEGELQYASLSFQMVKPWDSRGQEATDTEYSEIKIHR

SMILES	Percent Effect [1]	Percent Effect [2]	Percent Effect [3]	Percent Effect [4]	Percent Effect [5]	Percent Effect (Trypanosoma cruzi)	Percent Effect [6]	Percent Effect [7]	Percent Effect (Homo sapiens)	Percent Effect [8]	Percent Effect [9]	Percent Effect [10]	Percent Effect [11]
CN(C)C(=O)CN1CCN(C(=O)Cc2csc(-c3ncccn3)n2)CC1	-3.23%	13.2%	-1.92%	-1.28%	12%	-3.19%	1.92%	8.69%	23.7%	30%	5.39%	9.76%	-7.21%
COCCN1C[C@@H]2[C@@H](OC)CCN(Cc3cccc(C)n3)[C@@H]2C1	-1.97%	11%	-0.137%	-7.2%	9.07%	6.75%	-2%	12.1%	-7.05%	-22.1%	7.29%	13.6%	-5.26%
Cc1noc([C@@H]2C[C@H]3CN(Cc4cc(C)on4)C[C@H]3O2)n1	-0.923%	10.4%	2.67%	5.31%	-5.26%	-4.63%	9.68%	12.4%	10.4%	-9.84%	3.17%	6.41%	-8.87%
O=C(Cn1ccc2c(Cl)cccc21)N1CCC2(CC1)OCCO2	-2.33%	10.8%	0.188%		5.66%	1.46%	49.3%	11.8%	12.8%	1.14%	4.79%	19.5%	-2.23%
